Laboratory results reported in PubChem BioAssay AID493035 (The Scripps Research Institute Molecular Screening Center, 2011).
Among all 2,000 compounds or so, about 45 (2%) were called active. The entries come from a sample that favours actives as a whole. A number with no mark means an inactive call.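 Rule for the calls: active = inhibition above the mean of all tested compounds plus 3 SD (cut at about 49% in these data); inactive = the rest.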

Each molecule was assayed against Perilipin-5 (Homo sapiens) + 1-acylglycerol-3-phosphate O-acyltransferase ABHD5 (Homo sapiens) (UniProt Q00G26+Q8WTS1) (assay: blockers of ABHD5 binding to perilipin-5 – cell lysate, split luciferase complementation, luminescence, NIH validation set, pilot screen (AID 493035;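 note: 0% = DMSO only wells while the 100% control is not stated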)). Conditions: split G. princeps luciferase complementation, lysates, 4 h; at 7.9 µM, stronger effect = higher value.
Perilipin-5 (Homo sapiens) + 1-acylglycerol-3-phosphate O-acyltransferase ABHD5 (Homo sapiens), sequence (Q00G26 whole entry, looked up): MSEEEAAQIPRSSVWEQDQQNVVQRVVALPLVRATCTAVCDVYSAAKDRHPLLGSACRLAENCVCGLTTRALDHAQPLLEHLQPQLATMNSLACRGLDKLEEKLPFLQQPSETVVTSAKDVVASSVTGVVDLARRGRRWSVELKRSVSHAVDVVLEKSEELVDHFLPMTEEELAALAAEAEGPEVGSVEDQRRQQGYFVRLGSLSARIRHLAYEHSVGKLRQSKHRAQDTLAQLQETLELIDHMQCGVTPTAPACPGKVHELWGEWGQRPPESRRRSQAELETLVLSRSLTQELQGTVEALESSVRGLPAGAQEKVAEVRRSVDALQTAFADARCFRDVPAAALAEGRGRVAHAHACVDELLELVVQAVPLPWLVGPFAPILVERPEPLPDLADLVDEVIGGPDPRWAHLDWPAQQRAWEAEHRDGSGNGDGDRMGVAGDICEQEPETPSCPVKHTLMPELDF
Perilipin-5 (Homo sapiens) + 1-acylglycerol-3-phosphate O-acyltransferase ABHD5 (Homo sapiens), sequence (Q8WTS1 whole entry, looked up): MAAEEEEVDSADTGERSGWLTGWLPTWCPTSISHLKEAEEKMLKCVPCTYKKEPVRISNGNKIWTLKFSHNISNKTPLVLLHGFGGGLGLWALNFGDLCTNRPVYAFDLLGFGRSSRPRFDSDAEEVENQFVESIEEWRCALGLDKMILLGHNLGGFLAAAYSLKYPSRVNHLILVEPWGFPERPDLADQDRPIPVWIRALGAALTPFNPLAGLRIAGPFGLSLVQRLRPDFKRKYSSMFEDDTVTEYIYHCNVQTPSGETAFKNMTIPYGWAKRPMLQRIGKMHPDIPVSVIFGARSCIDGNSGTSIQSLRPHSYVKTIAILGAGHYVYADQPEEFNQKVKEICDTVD

| Structure (SMILES) | inhibition |
| --- | --- |
| O=C1C2C3C=CC(C4CC34)C2C(=O)N1/N=C/c1ccc(-c2ccc([N+](=O)[O-])cc2)o1 (stereo not drawn) | -2% |
| CCOC(=O)C1=C(C)N[C@@]2(O)c3ccccc3C(=O)[C@@]12O | 10.3% |
| CCOC(=O)c1c(C)oc2cc(Br)c(OC(C)C(=O)OCC)cc12 (stereo not drawn) | -0.05% |
| CSCCC(NC(=O)/C(=C/c1ccc2c(c1)OCO2)NC(=O)c1cccc([N+](=O)[O-])c1)C(=O)O (stereo not drawn) | 5.37% |
| O=C1c2ccccc2C2(c3ccccc3)NCCN12 (stereo not drawn) | 0.12% |
| O=C(CN1C(=O)/C(=C/c2cccc(Br)c2)SC1=S)Nc1cccnc1 | 52% (active) |
| Cc1ccc(CSCC(=O)NCCCN2CCOCC2)cc1 | 2.33% |
| CC1(C)CC(NC(=O)C23CCC(C)(C(=O)C2=O)C3(C)C)CC(C)(C)N1 (stereo not drawn) | -7.41% |
| CC12CCCCN1CCCc1c2[nH]c2ccccc12 (stereo not drawn) | 6.67% |
| CCS(=O)(=O)Nc1cc(OC)c(OC)cc1Cc1nccc2cc(OC)c(OC)cc12 | -5.76% |
| Cc1cc(C)c(NC(=O)NC(=O)C(Cl)(Cl)Cl)c(C)c1 | -18.5% |
| CC(C)(C)N1NC2(CCCCC2)NC1=S | 6.12% |
| Cc1ccc(C(=O)O)cc1NC(=O)c1cccs1 | -5.26% |
| CC1(c2ccccc2)CC(C)(C)N2C(=O)C(=O)c3cccc1c32 (stereo not drawn) | 59.8% (active) |
| COc1ccc(C(=O)Nc2nc3ccccc3c(=O)[nH]2)cc1 | 0.27% |
| O=C(c1ccccc1F)c1cc2c(cc1[N+](=O)[O-])OCCO2 | 2.64% |
| O=C(c1ccc(Cl)cc1)C1CCCN(C(=O)/C=C/c2ccccn2)C1 (stereo not drawn) | 8.56% |
| O=C(CN1CC[n+]2c(-c3cccs3)csc21)c1ccc(Br)cc1 | 51.8% (active) |
| COc1ccc(O)c(C(=O)/C=C/c2cc3ccccc3o2)c1 | 73.2% (active) |
| O=C(/C=C/c1ccccc1)c1ccccc1 | 69.7% (active) |
| NC(N)=N/N=C/c1ccc(OS(=O)(=O)c2ccccc2)cc1 | -1.57% |
| Cc1ccc2c(CC(=O)O)coc2c1 | -6.46% |
| CNc1nc(N(C)C)nc(N(C)C)n1 | -0.61% |
| O=C(O)C1[C@H]2C(=O)N(C3CCCC3)C[C@]23C=C[C@H]1O3 (stereo partly drawn) | -13.3% |
| COc1ccccc1C(CC(=O)Nc1ccccc1C)c1ccc(OC(C)C)cc1 (stereo not drawn) | 1.65% |

| Structure (SMILES) | inhibition |
| --- | --- |
| O=C(CCCN1C(=O)/C(=C\c2cccs2)SC1=S)Nc1ccccn1 | -1.47% |
| CC(=O)Nc1ccc2[nH]c(C)c(CC=C(Cl)Cl)c(=O)c2c1 | -10.7% |
| COc1ccc(-c2nc(NC(C)=O)sc2-c2ccc(OC)cc2)cc1 | 2.96% |
| COc1ccc(/C=C2\CCn3c2nc2cc(C(=O)O)ccc2c3=O)cc1OC | -3.54% |
| CC(C)CN1CCN(Cc2ccc(C#CC(C)(C)O)cc2)CC1CCO (stereo not drawn) | 1.45% |
| COc1ccc(C2=CC(=O)C=CC2=O)cc1 | 69.1% (active) |
| CNS(=O)(=O)c1ccc(C)cc1 | -16.6% |
| Cc1ccc(S(=O)(=O)Nc2ccc(S(=O)(=O)Nc3cc(C)nc(C)n3)cc2)cc1 | 4.03% |
| COc1ccc2oc(=O)c(C(=O)Nc3ccccc3-c3ccccc3)cc2c1 | -5.51% |
| COc1ccccc1/C=C/C(=O)OCCN1CCOCC1 | -8.59% |
| N/C(=N\OC(=O)/C=C/c1ccccc1)c1ccc(Br)cc1 | -11.8% |
| CC(=O)CCc1oc2ccccc2c1-c1ccccc1 | -0.95% |
| COc1ccc2cc[nH]c2c1 | 5.24% |
| CC1(C)C2CCC1(C(=O)O)c1nc3ccccc3nc12 (stereo not drawn) | -0.64% |
| O=C(/C=C/c1ccc2c(c1)OCCCO2)c1ccc2ccccc2c1O | 26.6% |
| COc1ccc(CN(CCC(c2ccccc2)c2ccc(OC(C)C)cc2)C(=O)CCl)cc1OC (stereo not drawn) | 67% (active) |
| COC(=O)C1=C(C)N(Cc2ccco2)C(=O)/C1=C\c1ccc([N+](=O)[O-])cc1 | 84.5% (active) |
| O=C(CCCCCCCC(=O)c1ccccc1)c1ccccc1 | -4.5% |
| C[C@]12CC[C@@H]3c4ccc(O)cc4C(=O)C[C@H]3[C@@H]1CC[C@@H]2O | 9.16% |
| CCc1ccc(/C=C2\Oc3cc(OC(=O)N4CCOCC4)ccc3C2=O)cc1 | 17.7% |
| O=C(/C=C/c1ccco1)N1CCN(c2ccccc2)CC1 | 2.96% |
| COc1ccc(C)cc1S(=O)(=O)Nc1ccc(F)cc1 | 0.68% |
| COc1ccc(OC(C)C(=O)Nc2ccccc2F)cc1 (stereo not drawn) | 2.02% |
| COc1cccc2c(=O)c(C/C=C(/C)Cl)c(C)[nH]c12 | -0.4% |
| COc1ccc(/C=C\C(=O)c2c(O)ccc3c(C)cc(=O)oc23)cc1OC | 59.1% (active) |

| Structure (SMILES) | inhibition |
| --- | --- |
| O=C(O)C1CCN(C(=O)COc2ccc3c4c(c(=O)oc3c2)CCC4)CC1 | -5.81% |
| COc1ccc([C@H]2[C@H](C(=O)OC(C)(C)C)N3N=Cc4ccccc4C3C23C(=O)c2ccccc2C3=O)cc1OC (stereo partly drawn) | 0.07% |
| O=c1nc2sc3ccccc3n2c(=O)n1-c1ccc(Cl)cc1 | 5.72% |
| O=C(O)CCn1c(=S)n(CCC(=O)O)c2ccccc21 | 8.91% |
| Cc1nnc(SCC(=O)N2CCCC(C(=O)c3ccc(Cl)cc3)C2)o1 (stereo not drawn) | 0.98% |
| Cc1nonc1CN(C)C(=O)c1ccc(OC2CCN(C(=O)c3cccnc3)CC2)cc1 | 2.15% |
| c1ccc(Cn2ncc3c(Nc4ccccc4)ncnc32)cc1 | -6.21% |
| CCOC(=O)C(Cc1cc(C(C)=O)ccc1OC(C)C)C(=O)OCC | -3.49% |
| O=C(Nc1cccc(C(=O)O)c1)/C(=C\c1ccccc1)NC(=O)c1ccccc1 | -2.05% |
| CC(CCc1ccccc1)NC(=O)/C=C/c1ccccc1 (stereo not drawn) | 0.97% |
| Cc1oc2c(C)c3oc(=O)c4c(c3cc2c1C)CCCC4 | 1.69% |
| Cn1cc(/C=C/C(=O)c2ccccc2)c2ccccc21 | 13.7% |
| CCCCc1oc2ccccc2c1C(=O)c1cc(I)c(OCCN(CC)CC)c(I)c1 | -3.91% |
| COc1ccc(Cc2noc(CN(C)CCN3CCc4ccccc4C3)n2)cc1OC | -5.39% |
| CCc1oc2ccccc2c1C(=O)c1cc(Br)c(O)c(Br)c1 | 50.7% (active) |
| CC(C)CCOCC(=O)Nc1cccc(C(=O)O)c1 | -0.57% |
| O=C(O)CCCCCN1C(=O)C(=O)/C(=C(/O)c2ccccc2)C1c1ccccc1 (stereo not drawn) | -14.1% |
| O=C(NO)c1ccccc1O | -11.8% |
| CCc1c(C)c2ccc(OCC(=O)OC(C)C)c(C)c2oc1=O | -3.95% |
| Cn1c(=O)oc2cc(S(=O)(=O)N3CCc4ccccc4C3)ccc21 | -0.05% |
| O=C(/C=C/Sc1ccccc1)c1ccccc1 | 85.6% (active) |
| Cc1ccc(-c2nnc(-c3ccc4c(c3)OCO4)o2)cc1 | -9.18% |
| c1coc(-c2nnc3n2C2(CCCC2)Cc2ccccc2-3)c1 | -2.54% |
